Rows were chosen to be rich in hits. Some 19% of all compounds tested hit in one or more screens of this group.
HT1080NT lethal: kills 2HG-producing HT-1080-NT fibrosarcoma cells | 360,000 tested, 1.6% active | AID 686970 | HT-1080-NT fibrosarcoma viability, CellTiter-Glo ATP luminescence, 48 h | Potency, µM (doses to about 46.1 µM), without a hit: top-dose activity, negative = less viability, actives largely listed as cytotoxic;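 note: NT is the 2HG producing partner of a matched IDH1 knockdown line; potency is the fitted concentration of half-maximal effect; 0% = DMSO-treated cells and -100% = media-only wells without cells; nearly all actives have a fitted effect of over 55% in size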
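HT-1080-NT; 750 cells/well; 5% FBS RPMI; 48 h compound, 37 degrees C; CellTiter-Glo luminescence; curve fitting and curve-class assignment.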
DT40 TDP1 no CPT: qHTS for Inhibitors of human tyrosyl-DNA phosphodiesterase 1 (TDP1): qHTS in cells in absence of CPT | DT40 Tdp1-/- hTDP1 cells, no CPT, ATP luminescence, 48 h | Potency, µM (series often up to 46.2 µM), without a hit: at the highest dose activity change, negative = growth inhibition, actives largely listed as inhibitors | 420,000 tested, 15% active | AID 686978, 2013; note: potency is the fitted concentration of half-maximal effect; nearly all actives have a fitted effect of over 55% in size
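Seeded 400 DT40-hTDP1 cells/well (vehicle DMSO, no 20 nM CPT); pinned compounds; ≥48 hr at 37 °C; CellTiter-Glo luminescence as viability measure.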
DT40 TDP1 CPT: DT40-hTDP1 cell growth loss with CPT. chicken DT40 Tdp1-/-;hTDP1 cells + 20 nM CPT, ATP luminescence, 48 h. Potency, µM (titrated, usually from 46.2 µM), for inactives: top-dose activity change, negative = growth inhibition, hits mostly inhibitors. 420,000 tested, 12% active; note: potency is the fitted concentration of half-maximal effect; nearly all actives have a fitted effect of over 55% in size
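Chicken DT40 Tdp1-/- cells stably complemented with human TDP1 were seeded at 400 cells/well in medium containing 20 nM camptothecin, exposed to pin-transferred compounds, and grown at 37 °C for at least 48 hr. Viability was read as ATP luminescence.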
IL1B secr inh: inhibitors of inflammasome signaling (IL-1 beta secretion). THP-1 LPS/ATP IL-1B secretion, AlphaLISA, 16 h; hits give low values. activity change, % at 57.5 µM. 360,000 tested, 4.7% active; in the data active = activity change below about -50%; inconclusive = mostly about -30% to -49%
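Secreted IL-1B measured by AlphaLISA bead assay after 16 h compound exposure of THP-1 cells; compounds (final up to 57.5 uM) added 1 h before LPS (250 ng/mL) and ATP (1.25 mM) stimulation; lower signal means less secretion.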
HT1080 IDH1KD tx: toxicity to HT-1080 IDH1 knockdown cells (counter line). 360,000 tested, 2% active. Potency, µM (highest dose often 46.1 µM), for inactives: at the top dose activity, negative = toxicity, usual class: cytotoxic. HT-1080 IDH1 knockdown viability, ATP luminescence, 48 h;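 note: potency is the fitted concentration of half-maximal effect; 0% = DMSO wells and -100% = cell-free medium wells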
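After a 2 h attachment period, IDH1KD HT-1080 cells took pin-transferred compound for 48 h at 37 °C; ATP-based luminescence after 10 min room-temperature reagent incubation reported viability.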
* hit, by the source's call; [ ] = another dose, or the depositor's remark. Unless noted, calls come from the whole dose curve; as a rule, active = well fitted curve in the direction sought with a large enough effect; inconclusive = small, poorly fitted or top-dose-only effect, or another doubt; inactive = no such curve, though single readings can be large; an effect the other way counts as inactive or inconclusive. Unless noted, % is set by controls: 0 for no effect and ±100 for the full control effect.

O=C(CCc1ccccc1)N1CCN(c2ccccc2F)CC1 was read as HT1080NT lethal 11%, DT40 TDP1 no CPT 3%, DT40 TDP1 CPT -7%, IL1B secr inh -4 and HT1080 IDH1KD tx 2%.
For COc1ccc(N2CCN(C(=O)CSc3c4c(nc5ccc(Cl)cc35)CCCC4)CC2)cc1 the results were DT40 TDP1 no CPT 15µM* and DT40 TDP1 CPT 21µM*.
`Cn1c(/C=C/c2cccc(Br)c2)nc2ccccc2c1=O` gave HT1080NT lethal inconclusive, DT40 TDP1 no CPT inconclusive, DT40 TDP1 CPT 29µM*, IL1B secr inh 4 and HT1080 IDH1KD tx inconclusive.
COc1ccc(CCNC(=O)c2nnn(-c3cccc(C)c3)c2N)cc1OC was read as HT1080NT lethal 9%, DT40 TDP1 no CPT inconclusive, DT40 TDP1 CPT inconclusive, IL1B secr inh -9 and HT1080 IDH1KD tx 1%.
Screening COc1ccccc1CN1CCN(Cc2nc(-c3ccc(C)cc3)oc2C)CC1 returned HT1080NT lethal -4%, DT40 TDP1 no CPT inconclusive, DT40 TDP1 CPT 21µM*, IL1B secr inh 0 and HT1080 IDH1KD tx -2%.
CCCCc1nn2c(=O)cc(COC(=O)c3cccc(OC)c3)nc2s1 was read as DT40 TDP1 no CPT -27% and DT40 TDP1 CPT inconclusive.
For O=C(OCCOc1ccc(Cl)cc1)c1cc(S(=O)(=O)N2CCCCC2)ccc1N1CCOCC1 the results were HT1080NT lethal -19%, DT40 TDP1 no CPT inconclusive, DT40 TDP1 CPT 13µM*, IL1B secr inh 12 and HT1080 IDH1KD tx inconclusive.
Screening Cc1ccnn1CCC(=O)N1CCCC(N2CCN(c3cccc(Cl)c3)CC2)C1 (centres undefined) returned HT1080NT lethal -10%, DT40 TDP1 no CPT inconclusive, DT40 TDP1 CPT inconclusive, IL1B secr inh 2 and HT1080 IDH1KD tx -18%.
For CC1=C(C(=O)N2CCCCCC2)CC(CC(=O)NCCCCc2ccccc2)C(=O)N1CCC1=CCCCC1 (centres undefined) the results were HT1080NT lethal inconclusive, DT40 TDP1 no CPT 18µM*, DT40 TDP1 CPT 23µM*, IL1B secr inh -67* and HT1080 IDH1KD tx inconclusive.
`Cc1c(CCOC(=O)CC23CC4CC(CC(C)(C4)C2)C3)sc[n+]1CC(=O)c1ccccc1` gave HT1080NT lethal -20%, DT40 TDP1 no CPT 16µM*, DT40 TDP1 CPT 16µM*, IL1B secr inh -81* and HT1080 IDH1KD tx -28%.
`CCN(CC)C(=O)C1=C(C)N(CCCOC)C(=O)C(CC(=O)NCCc2ccccn2)C1` (centres undefined) gave HT1080NT lethal 19%, DT40 TDP1 no CPT 5%, DT40 TDP1 CPT 4%, IL1B secr inh 25 and HT1080 IDH1KD tx -5%.
For Cc1nn(Cc2c(F)c(F)c(F)c(F)c2F)c(C)c1NC(=O)c1ccc(COc2ccc(F)cc2)o1 the results were HT1080NT lethal 3%[9.24 µM], DT40 TDP1 no CPT 21µM*, DT40 TDP1 CPT 16µM*, IL1B secr inh inconclusive and HT1080 IDH1KD tx inconclusive.
For Cc1ccc(/C=N/Nc2ccnc3cc(Cl)ccc23)c(C)c1 the results were HT1080NT lethal inconclusive, DT40 TDP1 no CPT 12µM*, DT40 TDP1 CPT 6.5µM*, IL1B secr inh -77* and HT1080 IDH1KD tx inconclusive.
For CCN(CC)c1ccc(NC(=O)c2c(C)noc2C)cc1 the results were HT1080NT lethal 16%, DT40 TDP1 no CPT 12%, DT40 TDP1 CPT -2%, IL1B secr inh -11 and HT1080 IDH1KD tx inconclusive.
For COC(=O)c1c(SCC(=O)Nc2ccccc2OC)[nH]c2ccccc2c1=O the results were DT40 TDP1 no CPT inconclusive and DT40 TDP1 CPT 23µM*.
Screening O=C1/C(=C\c2ccncc2)CCc2ccccc21 returned HT1080NT lethal -20%, DT40 TDP1 no CPT 15µM*, DT40 TDP1 CPT 13µM*, IL1B secr inh -98* and HT1080 IDH1KD tx -19%.
Screening O=C(CCC(=O)N(CC(=O)NC1CCCCC1)Cc1cccs1)Nc1ccccn1 returned HT1080NT lethal 6%, DT40 TDP1 no CPT -1%, DT40 TDP1 CPT 9%, IL1B secr inh 18 and HT1080 IDH1KD tx 0%.
`CCN(CC)c1ccc(C(=O)NNC(=O)CCNC(=O)c2ccccc2)cc1` gave HT1080NT lethal 7%, DT40 TDP1 no CPT -21%, DT40 TDP1 CPT -13%, IL1B secr inh 0 and HT1080 IDH1KD tx 0%.
Screening Cc1n(C)c2cc(Cl)ccc2[n+]1Cc1ccccc1 returned HT1080NT lethal 1%, DT40 TDP1 no CPT 23µM*, DT40 TDP1 CPT inconclusive, IL1B secr inh -1 and HT1080 IDH1KD tx -10%.
Screening COc1cc(CNC2CCCc3ccccc32)cc(OC)c1OC (centres undefined) returned HT1080NT lethal -11%, DT40 TDP1 no CPT 21µM*, DT40 TDP1 CPT inconclusive, IL1B secr inh -13 and HT1080 IDH1KD tx -4%.
Cc1cc(O)ccc1N/C=C(\C#N)c1nc2ccccc2o1 was read as HT1080NT lethal 1%, DT40 TDP1 no CPT 12µM*, DT40 TDP1 CPT inconclusive, IL1B secr inh 3 and HT1080 IDH1KD tx -8%.
c1csc(C2Nc3cccc4cccc(c34)N2)c1 was read as HT1080NT lethal -6%, DT40 TDP1 no CPT inconclusive, DT40 TDP1 CPT 16µM*, IL1B secr inh -27 and HT1080 IDH1KD tx -11%.
`Cn1c(C(=O)N2CCC(C(=O)N3CCOCC3)CC2)cc2sccc21` gave HT1080NT lethal 8%, DT40 TDP1 no CPT -5%, DT40 TDP1 CPT -6%, IL1B secr inh 14 and HT1080 IDH1KD tx -4%.
Screening O=C1[C@H]2[C@@H](c3ccc(F)cc3)N3C(=O)N(c4cccc(Br)c4)C(=O)[C@@]3(Cc3ccccc3)[C@H]2C(=O)N1C1CCCCC1 returned HT1080NT lethal 2%, DT40 TDP1 no CPT -10%, DT40 TDP1 CPT -12%, IL1B secr inh -21 and HT1080 IDH1KD tx -4%.
CCCCCCCn1c(NC(=O)CC)nc2ccccc21 was read as HT1080NT lethal -25%, DT40 TDP1 no CPT 21µM*, DT40 TDP1 CPT inconclusive and HT1080 IDH1KD tx inconclusive.
Screening Cc1ccc(Cc2c(-c3ccccc3)nc3c(Cl)cc(C(F)(F)F)cn23)cc1 returned HT1080NT lethal -9%, DT40 TDP1 no CPT -3%, DT40 TDP1 CPT -4%, IL1B secr inh 37 and HT1080 IDH1KD tx -3%.
For CSc1ccc(/C=C/C(=O)c2ccc(NC(C)=O)cc2)cc1 the results were HT1080NT lethal -20%, DT40 TDP1 no CPT 21µM*, DT40 TDP1 CPT 16µM*, IL1B secr inh inconclusive and HT1080 IDH1KD tx -26%.
`O=C(CC1C(=O)NCCN1Cc1cccc(F)c1)NCCCOc1cccnc1` (centres undefined) gave HT1080NT lethal 8%, DT40 TDP1 no CPT inconclusive, DT40 TDP1 CPT inconclusive, IL1B secr inh -5 and HT1080 IDH1KD tx 10%.
For Cc1cccc(C(=O)N2CCC(Cc3ccccc3)CC2)c1[N+](=O)[O-] the results were HT1080NT lethal -5%, DT40 TDP1 no CPT 6.5µM*, DT40 TDP1 CPT 8.2µM*, IL1B secr inh -87* and HT1080 IDH1KD tx -21%.

From PubChem
